From PubChem
Sampled rows, rich in hits. Any-hit rate of the full collection: about 8.2%.
ELG1 repair inh = inhibitors of ELG1-dependent DNA repair in HEK293T cells. HEK293T ELG1-luciferase reporter, luminescence, 16 h; DNA damage induced by 5-fluorouridine. Potency, µM (top dose mostly 46.1 µM), for inactives: at the highest dose activity change, negative = inhibition, actives largely listed as inhibitors. 2.3% of 330,000 active; further: on the % scale 0 is the no-effect control and ±100 the full control effect; nearly all actives have a fitted effect of over 55% in size
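Quantitative HTS, concentration-response format. 2,000 cells/well co-treated with 5-fluorouridine and compound, 16 hr in 5% CO2 at 37 °C; ONE-Glo luminescence read after 30 min.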
KB-V1 cytotox = kills drug-selected multidrug resistant KB-V1 cells; 3.4% of 400,000 active; Potency, µM (titrated, usually from 46.1 µM), actives largely listed as cytotoxic; KB-V1 MDR cells viability, CellTiter-Glo, 72 h; further: on the % scale 0 is the no-effect control and ±100 the full control effect; nearly all actives have a fitted effect of over 60% in size
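KB-V1, DMEM (no phenol red) + 10% FBS; cpd pin-transferred, titration series; 72 h, 37 degrees C; CellTiter-Glo, luminescence. Data normalized, curve-fit.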
SW480 rerep = DNA re-replication induction in SW480 cells. Potency, µM (titrated, usually from 46.1 µM), without a hit: at the highest dose re-replication activation, usual class: activators. 1.8% of 340,000 active. SW480 DNA re-replication, Hoechst DNA content imaging, 48 h; further: % of control where 0% means no effect; nearly all actives have a fitted effect of over 55% in size
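Per well, 250 cells were exposed to pinned compound for 48 hr. Nuclear DNA was visualised with Hoechst (40 min, 37 C) and total object intensity recorded by fluorescence scanning.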
MCF10A rereplic = inducers of DNA re-replication in MCF 10A breast cells; MCF 10A DNA re-replication, Hoechst nuclear intensity, 48 h; Potency, µM (highest dose often 46.1 µM), inactives show at the top dose activity, positive = re-replication, actives largely listed as activators; 2.9% of 350,000 active; AID 624296; further: % of control where 0% means no effect; nearly all actives have a fitted effect of over 50% in size
KB-3-1 tox = KB-3-1 parental cell cytotoxicity; AID 1347075; KB-3-1 viability, CellTiter-Glo ATP luminescence, 72 h; Potency, µM (doses to about 46.1 µM), actives largely listed as cytotoxic; 1.4% of 400,000 active; further: on the % scale 0 is the no-effect control and ±100 the full control effect; nearly all actives have a fitted effect of over 60% in size
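72 h, 37 °C compound treatment of KB-3-1 parental cells; CellTiter-Glo added, 10 min, luminescence read. Data corrected against DMSO-only plates and normalized before curve fitting.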
Active calls of the source: *; [ ] = another dose, or the depositor's remark. The call rests on the fitted dose curve; in most records, active means well fitted curve in the direction sought with a large enough effect; inconclusive means small, poorly fitted or top-dose-only effect, or another doubt; inactive means no such curve, though single readings can be large; an effect the other way counts as inactive or inconclusive. Potency means the concentration at half of the fitted maximal effect.

CCN(Cc1ccccc1)S(=O)(=O)c1ccc(C(=O)N(CCCN(C)C)c2nc3cc4c(cc3s2)OCO4)cc1 was read as ELG1 repair inh inconclusive, KB-V1 cytotox inconclusive, SW480 rerep inconclusive, MCF10A rereplic 7% and KB-3-1 tox inactive.
For CCN=C1S/C(=C\c2ccc(O)c(OCC)c2)C(=O)N1CC the results were ELG1 repair inh inconclusive, KB-V1 cytotox 18µM*, SW480 rerep inconclusive, MCF10A rereplic inconclusive and KB-3-1 tox inactive.
`CC(C)(C)NC(=O)CN(Cc1cccs1)C(=O)C1COc2ccccc2O1` (centres undefined) gave ELG1 repair inh -4%, KB-V1 cytotox inactive, SW480 rerep 6%, MCF10A rereplic -149%[0.0737 µM] and KB-3-1 tox inactive.
For COc1ccc2c(c1)c(=O)c(C(=O)c1ccccc1)cn2Cc1ccc(C)cc1 the results were ELG1 repair inh inconclusive, KB-V1 cytotox 18µM*, SW480 rerep inconclusive, MCF10A rereplic inconclusive and KB-3-1 tox inconclusive.
For C#CC[N+](C)(C)CCCCCCCC the results were ELG1 repair inh 9%, KB-V1 cytotox inactive, SW480 rerep -1%, MCF10A rereplic 11% and KB-3-1 tox 5.2µM*.
O=C(c1cccs1)N1CCN(C(=O)c2cccs2)C1=S was read as KB-V1 cytotox 2.9µM*, SW480 rerep 16µM*, MCF10A rereplic 5.8µM* and KB-3-1 tox 15µM*.
`Cc1ccccc1CNC(=O)Cn1ccc2cc(S(=O)(=O)N3CCCCC3)ccc21` gave KB-V1 cytotox inactive and KB-3-1 tox inactive.
COc1ccc(OC)c(/C=C/C(=O)c2ccc3c(c2)OCCO3)c1 was read as ELG1 repair inh -15%, KB-V1 cytotox inconclusive, SW480 rerep 8%, MCF10A rereplic 21µM* and KB-3-1 tox inconclusive.
`NS(=O)(=O)c1ccc(NC(=S)Nc2ccc(S(=O)(=O)N3CCCC3)cc2)cc1` gave ELG1 repair inh 12%, KB-V1 cytotox inactive, SW480 rerep -23%, MCF10A rereplic 22% and KB-3-1 tox inactive.
For CCc1ccc(NC(=O)c2c(C(=O)Nc3ccccc3)sc3nc(C)cc(=O)n23)cc1 the results were ELG1 repair inh 2%, KB-V1 cytotox inactive, SW480 rerep -37%, MCF10A rereplic 18µM* and KB-3-1 tox inactive.
Screening COc1ccc2c(C)cc(=O)oc2c1 returned KB-V1 cytotox inactive, SW480 rerep inconclusive, MCF10A rereplic -3% and KB-3-1 tox inactive.
For Cc1ccc(-n2nc3c(=O)n(C(C)C(=O)NCc4ccccc4C)nc(C)c3c2C)cc1 (centres undefined) the results were KB-V1 cytotox inactive and KB-3-1 tox 15µM*.
`Cc1nn(C(C)C(=O)NCCN2CCCC2)c(=O)c2c1sc1ccccc12` (centres undefined) gave ELG1 repair inh -2%, KB-V1 cytotox inactive, SW480 rerep 1%, MCF10A rereplic 0% and KB-3-1 tox inactive.
Screening COc1ccc(CN2C(=NC(=O)C3CCCO3)SC3CS(=O)(=O)CC32)cc1 (centres undefined) returned ELG1 repair inh 10%, KB-V1 cytotox inactive, SW480 rerep 2%, MCF10A rereplic 0% and KB-3-1 tox inactive.
COc1cccc(CNn2c(-c3cccc(C)c3)nc3ccccc3c2=O)c1O was read as ELG1 repair inh 16µM*, KB-V1 cytotox inactive, SW480 rerep 1%, MCF10A rereplic -3% and KB-3-1 tox inactive.
Screening Cc1ccc(-n2c(-c3ccc(Cl)cc3)c[n+]3c2CCC3)cc1 returned ELG1 repair inh 2.9µM*, KB-V1 cytotox inactive, SW480 rerep 1%, MCF10A rereplic 1% and KB-3-1 tox 4.6µM*.
`COc1ccc(-c2noc(CCC(=O)N3CCN(c4ccccc4)CC3)n2)cc1` gave ELG1 repair inh 3%, KB-V1 cytotox inactive, SW480 rerep -17%, MCF10A rereplic -5% and KB-3-1 tox inactive.
For CCCCNC(=NCc1cccc(C(F)(F)F)c1)Nc1ccccc1 the results were ELG1 repair inh -6%, KB-V1 cytotox 21µM*, SW480 rerep inconclusive, MCF10A rereplic inconclusive and KB-3-1 tox inconclusive.
Cc1ccc2nc(SCC(=O)Nc3ccc(F)c([N+](=O)[O-])c3)[nH]c2c1 was read as ELG1 repair inh inconclusive, KB-V1 cytotox 21µM*, SW480 rerep -12%, MCF10A rereplic inconclusive and KB-3-1 tox inactive.
